Source: the supplement of paper PMC10849652
The full data set covers some 7,900 targets. This sample favours those with a hit. About 0.6% of all pairs of compound and target were hits.

Assays:
Assay in all cases: log2 fold change, soluble protein after heating vs DMSO (PISA); higher = thermal stabilisation; K562 cells, 10 uM, 30 min; active = over 0.2 and 3.5 SD of the protein, either way, in both replicates (recomputed)
erlotinib = compound: C#Cc1cccc(Nc2ncnc3cc(OCCOC)c(OCCOC)cc23)c1 [erlotinib]
Method in brief: (§1)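 Values are thermal stability changes relative to control samples and are taken from duplicates. They are stated as log2 fold changes. Before quantification by TMTpro 16plex LC-MS/MS with equalised channel sums, K562 cells at 2×10^6 cells/mL were treated with 10 μM compound for 30 min, heated in aliquots for 3 min across 48°C-58°C, pooled, extracted in PBS with 0.5% NP-40 at 4°C, and centrifuged at 21,000xg for 90 min to give the soluble supernatant.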

[1] = compound: C1=CC(=C(C=C1Cl)C2=NC3=NC=CN=C3C(=N2)NC4=CC=NC=C4)F
Method in brief: as §1

[2] = compound: C1=CC(=CC=C1C2=NC3=C(N2)C=C(C=C3)C(=O)N)OC4=CC=C(C=C4)Cl
Method in brief: as §1

[3] = compound: C1=CC2=NC=CN=C2C=C1/C=C/3\C(=O)NC(=O)S3
Method in brief: as §1

[4] = compound: C1=CC=C(C=C1)C2=NC(=C(N2)C3=CC=NC=C3)C4=CC(=C(C=C4)Cl)O
Method in brief: as §1

[5] = compound: C1CCN(C1)C(=O)NC2=CC=CC(=C2)NC3=NC=C(C(=N3)NCCC4=CN=CN4)Br
Method in brief: as §1

[6] = compound: C1CN(CCC1(CC2=CC=C(C=C2)Cl)N)C3=NC=NC4=C3C=CN4
Method in brief: as §1

IRAK-1-4 Inhibitor I = compound: C1COCCN1CCN2C3=CC=CC=C3N=C2NC(=O)C4=CC(=CC=C4)[N+](=O)[O-] [IRAK-1-4 Inhibitor I]
Method in brief: as §1

ibrutinib = compound: C=CC(=O)N1CCC[C@@H](n2nc(-c3ccc(Oc4ccccc4)cc3)c3c(N)ncnc32)C1 [ibrutinib]
Method in brief: as §1

ralimetinib = compound: CC(C)(C)Cn1c(N)nc2ccc(-c3[nH]c(C(C)(C)C)nc3-c3ccc(F)cc3)nc21 [ralimetinib]
Method in brief: as §1

[7] = compound: CC(C)(O)CC(=O)NCCn1ccc2ncnc(Nc3ccc(Oc4cccc(C(F)(F)F)c4)c(Cl)c3)c21
Method in brief: as §1

[8] = compound: CC(C)C1=C2N=C(C=C(N2N=C1)NCC3=CC=CC=C3)NCCCCCCN
Method in brief: as §1

[9] = compound: CC(C)C[C@@H](C=O)NC(=O)[C@H](CC(C)C)NC(=O)[C@H](CC(C)C)NC(=O)OCc1ccccc1
Method in brief: as §1

pinometostat = compound: CC(C)N(C[C@H]1O[C@@H](n2cnc3c(N)ncnc32)[C@H](O)[C@@H]1O)[C@H]1C[C@@H](CCc2nc3cc(C(C)(C)C)ccc3[nH]2)C1 [pinometostat]
Method in brief: as §1

[10] = compound: CC1=C(C(CC(=O)N1)C2=CC=C(C=C2)C(F)(F)F)C(=O)NC3=C(C=C4C(=C3)C=NN4)F
Method in brief: as §1

[11] = compound: CC1=C(C2=C(C=C1)C(=O)C3=CC=CC=C3N2CCCN)C
Method in brief: as §1

[12] = compound: C/C(=N\NC(=O)C1=CC(=CC=C1)S(=O)(=O)N2CCOCC2)/C3=C(C=CC(=C3)Cl)O
Method in brief: as §1

[13] = compound: C1=CC2=C(C=CC(=C2)/C=C\3/C(=O)NC(=NCC4=CC=CS4)S3)N=C1
Method in brief: as §1

[14] = compound: C1=CC=C2C(=C1)C3=NNC4=CC=CC(=C43)C2=O
Method in brief: as §1

[15] = compound: CC(=O)c1cnc2ccc(-c3cc(Cl)c(O)c(Cl)c3)nc2c1N[C@H]1CC[C@H](CN(C)C)CC1
Method in brief: as §1

Measured: log2 fold change

HEATR3 (UniProt Q7Z4Q2)
inactive: erlotinib -0.002 | [1] -0.013 | [2] 0.013 | [3] -0.044 | [4] 0.062 | [5] -0.113 | [6] 0.032 | IRAK-1-4 Inhibitor I -0.08 | ibrutinib 0.006 | ralimetinib 0.07 | [7] -0.125 | [9] -0.137 | pinometostat -0.032 | [10] 0.216 | [11] -0.196
active: [8] -0.319

FMR1 (UniProt Q06787)
inactive: erlotinib -0.301 | [2] 0.154 | [4] -0.121 | IRAK-1-4 Inhibitor I 0.091 | ralimetinib 0.036 | [8] 0.149 | [9] 0.056 | pinometostat 0.153

FUNDC1 (UniProt Q8IVP5)
Chain of UniProt Q8IVP5 (Q8IVP5 whole entry, looked up): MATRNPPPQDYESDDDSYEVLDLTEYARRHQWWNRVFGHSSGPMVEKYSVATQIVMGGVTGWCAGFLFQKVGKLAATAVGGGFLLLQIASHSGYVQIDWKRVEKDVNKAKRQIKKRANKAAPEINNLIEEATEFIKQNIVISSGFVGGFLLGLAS
active: [3] 0.597
inactive: ibrutinib -0.023

GPNMB (UniProt Q14956)
Chain of UniProt Q14956 (Q14956 whole entry, looked up): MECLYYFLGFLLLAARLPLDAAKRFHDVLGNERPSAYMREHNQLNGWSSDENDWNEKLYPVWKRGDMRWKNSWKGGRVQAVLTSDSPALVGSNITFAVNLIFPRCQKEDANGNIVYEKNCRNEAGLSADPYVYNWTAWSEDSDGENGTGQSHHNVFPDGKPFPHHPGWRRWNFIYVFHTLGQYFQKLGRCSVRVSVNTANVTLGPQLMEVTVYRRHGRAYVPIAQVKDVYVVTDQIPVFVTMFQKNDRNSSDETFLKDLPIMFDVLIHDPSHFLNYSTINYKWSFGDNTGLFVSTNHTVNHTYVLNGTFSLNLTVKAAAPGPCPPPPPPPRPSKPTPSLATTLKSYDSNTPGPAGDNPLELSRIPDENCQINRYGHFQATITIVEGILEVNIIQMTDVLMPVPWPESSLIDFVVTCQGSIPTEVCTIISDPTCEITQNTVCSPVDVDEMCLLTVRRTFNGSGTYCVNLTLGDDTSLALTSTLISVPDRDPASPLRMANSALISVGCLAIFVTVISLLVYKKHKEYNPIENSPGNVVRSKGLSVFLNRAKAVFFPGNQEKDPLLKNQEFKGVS
inactive: erlotinib 0.286 | [1] -0.281 | [2] -0.046 | [7] 0 | [8] 0.108

FCHO1 (UniProt O14526)
Chain of UniProt O14526 (O14526 whole entry, looked up): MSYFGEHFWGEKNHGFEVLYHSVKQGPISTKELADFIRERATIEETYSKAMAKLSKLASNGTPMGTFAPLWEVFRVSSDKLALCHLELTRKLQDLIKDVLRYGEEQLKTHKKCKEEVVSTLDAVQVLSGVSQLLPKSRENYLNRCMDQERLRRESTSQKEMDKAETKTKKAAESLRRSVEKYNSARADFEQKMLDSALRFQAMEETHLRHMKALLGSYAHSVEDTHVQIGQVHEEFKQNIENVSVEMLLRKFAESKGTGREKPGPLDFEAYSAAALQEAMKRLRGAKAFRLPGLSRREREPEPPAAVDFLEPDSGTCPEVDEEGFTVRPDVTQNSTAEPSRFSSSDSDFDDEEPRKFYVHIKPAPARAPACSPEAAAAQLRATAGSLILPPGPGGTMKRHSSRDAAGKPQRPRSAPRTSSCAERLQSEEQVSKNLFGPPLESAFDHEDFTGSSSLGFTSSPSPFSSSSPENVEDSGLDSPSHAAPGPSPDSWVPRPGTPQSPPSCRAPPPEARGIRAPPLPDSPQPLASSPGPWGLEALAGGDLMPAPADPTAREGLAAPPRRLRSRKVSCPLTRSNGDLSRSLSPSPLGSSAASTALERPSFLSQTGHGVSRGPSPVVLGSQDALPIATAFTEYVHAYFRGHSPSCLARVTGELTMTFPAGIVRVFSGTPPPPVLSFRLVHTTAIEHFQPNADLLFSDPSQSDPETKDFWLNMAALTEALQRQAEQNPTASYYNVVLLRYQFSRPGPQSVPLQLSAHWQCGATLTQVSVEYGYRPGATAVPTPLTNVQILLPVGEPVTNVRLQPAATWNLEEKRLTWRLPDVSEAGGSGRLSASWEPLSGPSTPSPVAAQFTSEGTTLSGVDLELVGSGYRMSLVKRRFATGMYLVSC
inactive: erlotinib 0.065 | [12] 0.104 | [1] -0.032 | [2] -0.011 | [13] 0.07 | [4] -0.144 | [14] -0.061 | [5] -0.005 | [6] -0.029 | IRAK-1-4 Inhibitor I -0.114 | ralimetinib -0.081 | [7] -0.073 | [8] 0.045 | [9] 0.191 | pinometostat 0.05 | [10] 0.094 | [11] -0.011
active: [15] -0.593

HNRNPUL1 (UniProt M0R247)
inactive: erlotinib -0.032 | [12] -0.317 | [2] -0.513 | [13] 0.545 | [14] -0.419 | [5] 0.471 | [6] 0.051 | IRAK-1-4 Inhibitor I 0.041 | [15] -0.259 | [8] 0.121 | pinometostat -0.025 | [10] 0.031 | [11] 0.008

IGF2 isoform 3 (UniProt P01344)
Chain of UniProt P01344 (P01344 whole entry, looked up): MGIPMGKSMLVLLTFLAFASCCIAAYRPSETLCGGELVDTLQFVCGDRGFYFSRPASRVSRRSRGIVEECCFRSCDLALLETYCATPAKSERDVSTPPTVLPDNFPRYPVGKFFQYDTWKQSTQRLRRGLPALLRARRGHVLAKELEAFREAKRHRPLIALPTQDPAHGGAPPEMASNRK
inactive: erlotinib -0.098 | [2] 0.028 | IRAK-1-4 Inhibitor I 0.066 | [8] -0.104 | pinometostat -0.107

GSE1 (UniProt Q14687)
inactive: [3] -0.269 | [4] -0.048 | ibrutinib 0.057 | ralimetinib -0.065 | [9] 0.003 | [10] 0.044

HDAC10 (UniProt Q969S8)
Chain of UniProt Q969S8 (Q969S8 whole entry, looked up): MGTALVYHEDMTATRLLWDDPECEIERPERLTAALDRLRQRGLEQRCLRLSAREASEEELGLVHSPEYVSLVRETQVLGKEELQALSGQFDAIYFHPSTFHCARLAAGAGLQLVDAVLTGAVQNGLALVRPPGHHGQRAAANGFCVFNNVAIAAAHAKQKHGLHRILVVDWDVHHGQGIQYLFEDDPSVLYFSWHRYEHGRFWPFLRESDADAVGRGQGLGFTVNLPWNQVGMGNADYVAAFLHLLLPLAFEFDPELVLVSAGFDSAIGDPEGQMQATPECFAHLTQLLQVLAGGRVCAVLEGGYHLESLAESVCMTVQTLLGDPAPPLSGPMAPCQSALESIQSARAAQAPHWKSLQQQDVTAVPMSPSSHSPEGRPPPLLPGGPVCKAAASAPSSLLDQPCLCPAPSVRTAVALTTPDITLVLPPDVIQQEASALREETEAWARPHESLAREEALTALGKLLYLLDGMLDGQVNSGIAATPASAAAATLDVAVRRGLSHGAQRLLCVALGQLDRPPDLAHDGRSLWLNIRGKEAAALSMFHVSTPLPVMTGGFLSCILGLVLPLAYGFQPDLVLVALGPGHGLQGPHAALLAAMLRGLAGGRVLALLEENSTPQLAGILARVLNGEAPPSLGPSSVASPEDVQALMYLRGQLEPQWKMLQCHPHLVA
active: [5] -0.729
inactive: erlotinib 0.065 | [12] -0.067 | [2] 0.038 | [13] -0.277 | [3] 0.066 | [4] 0.045 | [14] -0.072 | [6] 0.333 | ibrutinib -0.01 | [15] 0.137 | ralimetinib 0.006 | [8] -0.124 | [9] -0.026 | [10] 0.037 | [11] -0.287

GOLGA6B (UniProt A6NDN3)
Chain of UniProt A6NDN3 (A6NDN3 whole entry, looked up): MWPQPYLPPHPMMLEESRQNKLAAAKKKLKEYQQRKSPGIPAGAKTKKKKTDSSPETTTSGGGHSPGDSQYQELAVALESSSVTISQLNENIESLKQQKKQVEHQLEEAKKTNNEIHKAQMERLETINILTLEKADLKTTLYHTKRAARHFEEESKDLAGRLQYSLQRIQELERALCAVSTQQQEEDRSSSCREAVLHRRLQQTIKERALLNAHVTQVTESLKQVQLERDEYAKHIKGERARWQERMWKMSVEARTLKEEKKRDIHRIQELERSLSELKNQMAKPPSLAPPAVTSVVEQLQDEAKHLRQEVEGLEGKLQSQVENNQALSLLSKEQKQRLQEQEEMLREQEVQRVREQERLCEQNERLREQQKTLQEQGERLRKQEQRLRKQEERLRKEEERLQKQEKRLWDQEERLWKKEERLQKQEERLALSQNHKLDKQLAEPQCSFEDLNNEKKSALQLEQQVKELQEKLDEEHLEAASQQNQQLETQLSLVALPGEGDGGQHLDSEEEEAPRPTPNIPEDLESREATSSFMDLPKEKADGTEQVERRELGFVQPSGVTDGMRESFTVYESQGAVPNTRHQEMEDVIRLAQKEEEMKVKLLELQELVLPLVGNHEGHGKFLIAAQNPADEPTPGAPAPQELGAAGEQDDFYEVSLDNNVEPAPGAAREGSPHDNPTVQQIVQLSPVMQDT
inactive: erlotinib -0.069 | [1] -0.054 | [2] 0.116 | [3] 0.036 | IRAK-1-4 Inhibitor I -0.034 | ibrutinib 0.013 | [7] 0.025 | [8] 0.165 | pinometostat -0.137 | [10] -0.19

GINS2 (UniProt Q9Y248)
Chain of UniProt Q9Y248 (Q9Y248 whole entry, looked up): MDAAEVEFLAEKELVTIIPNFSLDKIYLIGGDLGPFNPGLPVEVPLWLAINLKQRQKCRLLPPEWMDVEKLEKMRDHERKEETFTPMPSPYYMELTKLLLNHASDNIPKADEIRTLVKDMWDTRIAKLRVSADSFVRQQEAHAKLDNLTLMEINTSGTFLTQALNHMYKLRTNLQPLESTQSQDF
inactive: erlotinib 0.076 | [1] 0.083 | [2] -0.045 | [3] -0.008 | [4] 0.203 | [5] -0.089 | [6] -0.034 | IRAK-1-4 Inhibitor I 0 | ibrutinib -0.033 | ralimetinib 0.024 | [7] -0.02 | [8] -0.081 | [9] -0.042 | pinometostat -0.067 | [10] -0.057 | [11] 0.113

GOLGA8R (UniProt I6L899)
Chain of UniProt I6L899 (I6L899 whole entry, looked up): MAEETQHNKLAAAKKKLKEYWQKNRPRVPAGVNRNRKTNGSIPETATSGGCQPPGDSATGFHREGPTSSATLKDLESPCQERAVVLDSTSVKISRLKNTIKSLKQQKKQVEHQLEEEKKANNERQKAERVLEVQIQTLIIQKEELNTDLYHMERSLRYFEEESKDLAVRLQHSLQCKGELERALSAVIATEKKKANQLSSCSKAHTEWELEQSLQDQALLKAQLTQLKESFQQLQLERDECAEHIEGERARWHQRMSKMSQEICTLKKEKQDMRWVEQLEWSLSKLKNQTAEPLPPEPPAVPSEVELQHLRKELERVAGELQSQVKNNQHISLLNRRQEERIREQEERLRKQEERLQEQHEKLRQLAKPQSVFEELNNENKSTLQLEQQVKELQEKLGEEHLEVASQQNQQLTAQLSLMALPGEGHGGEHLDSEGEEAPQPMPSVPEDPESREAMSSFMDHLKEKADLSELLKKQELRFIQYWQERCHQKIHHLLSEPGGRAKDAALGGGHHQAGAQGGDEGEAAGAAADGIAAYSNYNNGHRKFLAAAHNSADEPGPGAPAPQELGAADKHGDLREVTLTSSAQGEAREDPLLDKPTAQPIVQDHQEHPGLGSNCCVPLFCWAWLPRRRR
inactive: erlotinib 0.377 | [12] -0.394 | [2] -0.019 | [13] 0.078 | [3] -0.008 | [4] 0.058 | [14] -0.049 | [5] -0.097 | [6] 0.302 | IRAK-1-4 Inhibitor I 0.003 | ibrutinib 0.04 | [15] -0.106 | ralimetinib 0.247 | [8] 0.227 | [9] 0.177 | pinometostat 0.035 | [11] 0.201

GNL3 (UniProt Q9BVP2)
Chain of UniProt Q9BVP2 (Q9BVP2 whole entry, looked up): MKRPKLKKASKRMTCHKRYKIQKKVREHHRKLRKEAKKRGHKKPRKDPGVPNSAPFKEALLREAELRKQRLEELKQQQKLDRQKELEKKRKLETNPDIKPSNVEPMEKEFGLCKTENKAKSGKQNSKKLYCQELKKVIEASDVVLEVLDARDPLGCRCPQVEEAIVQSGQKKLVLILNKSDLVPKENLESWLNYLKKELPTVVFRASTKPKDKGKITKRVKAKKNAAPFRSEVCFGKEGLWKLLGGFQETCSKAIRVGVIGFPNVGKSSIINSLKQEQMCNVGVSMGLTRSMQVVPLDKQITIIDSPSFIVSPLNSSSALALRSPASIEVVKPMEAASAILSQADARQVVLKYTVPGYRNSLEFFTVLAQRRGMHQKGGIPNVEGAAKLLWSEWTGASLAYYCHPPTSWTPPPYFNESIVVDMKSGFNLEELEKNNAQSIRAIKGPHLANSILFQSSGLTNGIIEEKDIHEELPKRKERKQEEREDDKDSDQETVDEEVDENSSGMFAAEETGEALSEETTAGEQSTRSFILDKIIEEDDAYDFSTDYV
active: [12] -0.562
inactive: [1] 0.165 | [13] 0.149 | [3] -0.054 | [14] 0.053 | [5] -0.048 | [6] 0.142 | ibrutinib 0.047 | [15] 0.012 | [7] -0.007 | [10] 0.029 | [11] 0.066

HS1BP3 (UniProt Q53T59)
Chain of UniProt Q53T59 (Q53T59 whole entry, looked up): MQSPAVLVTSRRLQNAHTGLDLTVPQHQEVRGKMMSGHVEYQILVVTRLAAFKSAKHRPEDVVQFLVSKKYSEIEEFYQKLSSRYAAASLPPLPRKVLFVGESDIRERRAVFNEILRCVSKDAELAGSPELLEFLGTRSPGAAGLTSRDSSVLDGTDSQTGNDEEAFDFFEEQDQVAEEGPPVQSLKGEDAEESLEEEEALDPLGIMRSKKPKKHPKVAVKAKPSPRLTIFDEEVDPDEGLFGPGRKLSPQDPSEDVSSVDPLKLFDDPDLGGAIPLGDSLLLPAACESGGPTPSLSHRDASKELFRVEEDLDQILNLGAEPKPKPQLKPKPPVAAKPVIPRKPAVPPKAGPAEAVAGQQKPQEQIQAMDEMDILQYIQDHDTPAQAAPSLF
inactive: erlotinib 0.008 | [12] 0.042 | [1] 0 | [2] -0.073 | [13] 0.147 | [3] -0.008 | [4] -0.032 | [14] -0.03 | IRAK-1-4 Inhibitor I 0.004 | ibrutinib -0.029 | [15] -0.117 | ralimetinib 0.038 | [7] -0.059 | [8] -0.038 | [9] 0.086 | pinometostat -0.002 | [10] 0.004
